Compound activity: PubChem BioAssay, several laboratories
Sa ugtP lethal: kills S. aureus RN4220 lacking UgtP; growth inhibition, % (concentration not given with the values); AID 1259309; S. aureus RN4220 ugtP deletion, OD600 growth, 16 h; 330,000 tested, 0.54% active; in the data active = growth inhibition above about 68%
Mtb betalactam: beta-lactam sensitization of Mtb H37Rv. M. tuberculosis H37Rv growth with meropenem, percent inhibition. inhibition, % at 25 µM. 330,000 tested, 0.27% active; call rule not given here;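 note: growth measured after seven days incubation then overnight dye step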
SSB-PriA inh: K. pneumoniae PriA-SSBct interaction inhibition | 430,000 tested, 0.6% active | AID 1272365 | AlphaScreen SSBct-PriA binding, biotinylated peptide | inhibition, % at 33 µM; in the data active = inhibition mostly above about 37%, no sharp cut-off; inactive = mostly below about 20%
RN4220 kill: kills Staphylococcus aureus RN4220; S. aureus RN4220 growth, OD600, 16 h; 330,000 tested, 0.33% active; AID 1259311; inhibition, % (test concentration not listed); in the data active = inhibition above about 85%
Mtb hypoxia inh: Mtb hypoxia fluorescent reporter inhibition | M. tuberculosis hypoxia-regulated fluorescent reporter, fluorescence | fluorescence inhibition, % (no concentration beside the values) | 300,000 tested, 0.1% active | AID 1159583; in the data active = fluorescence inhibition mostly above about 23%, no sharp cut-off; inactive = mostly below about 17%
Numbers stand for hits; . = inactive; ? = inconclusive; / = no result given; ! = a repeat was not active. Most compounds without a hit are left out; they make up all but 1% or so of the library.

SMILES	Sa ugtP lethal	Mtb betalactam	SSB-PriA inh	RN4220 kill	Mtb hypoxia inh
CC(=O)N(Cc1c(C#N)c2ccccc2n1C)c1ccccc1	.	.	.	.	.
CCOC(=O)c1c(-c2ccccc2)oc2ccc(OCC)cc12	.	.	.	.	.
O=C(CCS(=O)(=O)c1ccccc1)Nc1nc(-c2ccccn2)cs1	.	.	.	.	.
Cc1nc(C)c(-c2ccc(=O)n(CCNC(=O)c3c(-c4ccccc4Cl)noc3C)n2)s1	/	/	37	/	/
COc1ccc(-c2ccc(=O)n(CCNC(=O)NC3CCCCC3)n2)cc1OC	/	/	.	/	/
O=C(Nc1ccc(F)cc1)Nc1csc2ccccc12	.	.	.	.	.
CCOc1cc(/C=N\O)cc(Cl)c1OCC	/	.	/	/	/
CN(C)c1ccc(CCNC(=O)C(=O)Nc2ccc3c(c2)OCCO3)cc1	/	/	.	/	/
Cc1cc(NC(=O)CCC(=O)N(C2CC2)C(C(=O)NC(C)(C)C)c2ccccc2Cl)no1 (stereo not given)	.	.	.	.	.
COc1ccc(OC)c(Nc2nc(-c3sc(NC(=O)C(C)(C)C)nc3C)cs2)c1	.	.	.	.	.
CSc1ncc(-c2ccc(C)cc2)n1-c1ccccc1C	/	/	58	/	/
c1nc(SCc2ccc3c(c2)OCO3)c2c3c(sc2n1)CCCCC3	/	/	.	/	/
CCCCCCn1c(=O)c(C(=O)Nc2cnccn2)c(O)c2ccccc21	92.1	.	.	.	/
CCOc1ccc(-n2c(=O)c3c4c(sc3n(Cc3ccc(Cl)cc3)c2=O)CCCCC4)cc1	/	/	.	/	/
CSc1ccccc1CN1CCC(CNC(=O)c2ccc3nsnc3c2)CC1	/	/	.	/	/
COc1ccc(CCNc2oc(Cc3cccc4ccccc34)nc2C#N)cc1OC	.	.	43	.	.
CS(=O)(=O)c1ccc2nc(NC(=O)c3ccc(NS(=O)(=O)c4ccc(F)c(F)c4)cc3)sc2c1	.	.	.	.	.
COc1ccc(F)cc1S(=O)(=O)N1CCC(Oc2cccc(C)n2)CC1	/	/	.	/	/
CN1CCN(C(=O)c2cccc(-c3cc(O)c4ncccc4c3)c2)CC1	.	.	.	.	.
Cc1cc(OC2CN(C(=O)CSC3CCCC3)C2)cc(=O)o1	/	/	.	/	/
O=C(Nc1nc(-c2ccccn2)cs1)c1ccno1	/	/	125	/	/
CN(C)CCCOc1ccc(Cl)cc1Br	.	/	50.6	.	.
Nc1c(Cl)ncnc1N/N=C/c1ccccn1	/	.	/	/	/
COc1ccc(CNC(=O)CSc2nc3c(c(=O)[nH]2)CN(Cc2ccc(F)cc2)CC3)cc1	/	/	.	/	/
O=C(c1cccs1)N(CCc1cccs1)Cc1cccnc1	/	/	.	/	/
SMILES	Sa ugtP lethal	Mtb betalactam	SSB-PriA inh	RN4220 kill	Mtb hypoxia inh
CC(C)=CCCC1(C)C=Cc2c(c(C)cc3c2[nH]c2cc(O)ccc23)O1 (stereo not given)	101	.	.	.	/
COc1cc(OC)cc(C(=O)Nc2cccc(NC(=O)c3ccccc3)c2)c1	.	.	.	.	.
CN1CCN(c2cc(-c3cc(O)c4ncccc4c3)ccn2)CC1	.	.	67	.	.
Cc1c(Cc2c(Cl)cccc2Cl)c(=O)ccn1C(C)c1ccccc1 (stereo not given)	99	/	.	98	.
CCC(C)(C)NC(=O)C(c1ccccc1Cl)N(C(=O)CCC(=O)Nc1cc(C)on1)C1CC1 (stereo not given)	.	.	49.0	.	.
Cc1ccc(NS(=O)(=O)c2ccc3c(c2)NC(=O)CCS3)c(Br)c1	96.0	.	.	98.2	.
CCOc1ccc(Cc2c(Cl)nc(SC)nc2OC)cc1	.	.	.	.	.
c1ccc(-c2cn(C[C@H]3CC[C@@H]([C@@H]4CC[C@H](Cn5cc(-c6ccccn6)nn5)O4)O3)nn2)nc1	/	.	101	/	/
O=C(Nc1nc2ccccc2c2nc3ccccc3n12)c1sc2ccccc2c1Cl	/	/	.	/	/
O=C(Nc1nc(-c2ccccn2)cs1)C1CC1	.	.	104	.	.
COc1ccc(C(=O)c2ccc(Cl)cc2)c2ccccc12	95.5	.	.	.	/
O=S(=O)(NCC(c1ccsc1)N1CCCCCC1)c1cccc2ccccc12 (stereo not given)	/	/	.	/	/
Cc1cc2ncc3c(n2n1)CCN(C(=O)c1cccc(Oc2ccccn2)c1)C3	/	/	.	/	/
O=[N+]([O-])c1cc(Cl)ccc1Nc1ccccc1	.	.	89	.	.
Nc1c(Cl)ncnc1NN=Cc1ccccn1	.	/	110	.	.
O=C(O)CCCN1C(=O)/C(=C\c2cccc3ccccc23)SC1=S	/	/	.	/	/
COc1ccc(Cn2ccc(=O)c(Cc3c(Cl)cccc3Cl)c2C)cc1	98	.	.	98	.
Cc1c(C(=O)Nc2nnc(SCc3ccc(Br)cc3)s2)cccc1[N+](=O)[O-]	/	/	.	/	/
COc1ccc2nc(N3CCC(C)CC3)c(C#N)cc2c1	89	.	.	.	.
COc1ccc(C(=O)N2C(=S)C(c3ccccc3)=NC23CCC(C)CC3)cc1OC (stereo not given)	/	/	37	/	/
C=C1c2cccc(O)c2C(=O)C2C(=O)[C@]3(O)C(=O)C(C(N)=O)C(=O)C(N(C)C)C3C(O)C12 (stereo not given in full)	.	/	/	100	/
COc1ccc(OCc2nc(C#N)c(N3CCCCCC3)o2)cc1	/	/	102.5	/	/
Cc1cc2cc(CNC(=O)Nc3cccc(Cl)c3)ccc2n1C	.	.	59.8!	.	.
CN1CCN(c2ccc(NC(=S)NC(=O)c3cccc4c(Br)cccc34)cc2)CC1	.	.	.	.	.
CCC(C(=O)N1CCC(n2ccnn2)C1)c1ccccc1 (stereo not given)	/	/	.	/	/
SMILES	Sa ugtP lethal	Mtb betalactam	SSB-PriA inh	RN4220 kill	Mtb hypoxia inh
C[n+]1c2n(c3ccccc31)N=C(c1cc(C(C)(C)C)c(O)c(C(C)(C)C)c1)CS2	98	.	.	99	/
Cc1cc(C)c(S(=O)(=O)Nc2cccc3ccccc23)c(C)c1	/	/	.	/	/
CCc1ccc(N=c2c([N+](=O)[O-])nn(-c3ccccc3)n2O)cc1	.	.	70	.	.
CC1CCN(c2c([N+](=O)[O-])nn(-c3ccc4c(c3)OCCO4)[n+]2[O-])CC1	.	.	40	.	.
O=C(Nc1nc(-c2ccccn2)cs1)C12CC3CC(CC(O)(C3)C1)C2	.	.	76	.	.
COc1cc(C(=O)Nc2nc3cc(C)cc(C)c3s2)cc(OC)c1OC	/	/	.	/	/
Clc1ccc2nc(CN3CCCCC3)cn2c1	.	.	.	.	.
Cc1ccc(C(=O)NC(=S)Nc2ccc(N3CCN(C(=O)c4ccco4)CC3)cc2)cc1	91.3	.	.	.	.
CN(C)CCCNC(=O)C[C@H]1C[C@H](C(=O)N2CCCCC2)[C@@]2(CCc3ccccc3)c3[nH]c4cc(-c5ccco5)ccc4c3CCN2C1=O	.	/	46	.	.
O=C(Nc1ccc(Cl)cc1)Nc1ccc(Cl)c(Cl)c1	/	.	.	/	/
Cc1ccc(S(=O)(=O)NCCn2ccc(C(F)(F)F)n2)cc1Cl	/	/	.	/	/
CN(C(=O)c1ccno1)c1nnc(-c2ccccn2)s1	.	.	42	.	/
COc1ccc(C=NNC(=O)c2cc(O)c(O)c(O)c2)cc1COc1ccc(C(=O)OCC(C)C)cc1	99	/	.	.	.
